Test results reported in PubChem BioAssay AID2685 (National Center for Advancing Translational Sciences (NCATS), 2010).
Out of some 320,000 compounds screened, about 2,100 (0.66%) were called active. Another 53% or so got no clear call; they are omitted. This is one part of a sample in which actives are shown more often than they occur. Calls come from the whole dose curve; as a rule, active = well fitted inhibition curve with a large enough effect in the signal ratio, with a control signal flat (not every such curve was filed as active); inconclusive = small, poorly fitted or top-dose-only effect, or effect the other way, or a change in a side signal; inactive = flat fitted curve, though single readings scatter; the % refers to the signal ratio.

Test: qHTS Assay for Lipid Storage Modulators in Drosophila S3 Cells;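 for cell number change: cells counted by Cell Tracker Red CMTPX staining in the red channel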; for lipid storage change, negative = inhibition: % is set by controls: 0 for no effect and ±100 for the full control effect
Details: BODIPY lipid droplet fluorescence, 18-24 h, cells fed with added oleic acid; cell number change: measured here: cell count max response; series mostly up to 46.1 µM; lipid storage change, negative = inhibition: at the top concentration
Procedure, shortened: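 Laser-scanning cytometry quantifies lipid droplet accumulation (500–530 nm total intensity; droplet/cell object ratio) in oleic acid-fed (400 uM added) Drosophila S3 cells treated with a concentration series. 20 uM Triacsin C defined 100% inhibition.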
Potency is the fitted concentration of half-maximal effect.

Row | Structure (SMILES) | lipid storage change, negative = inhibition | cell number change | outcome | Potency
1 | CCc1ccccc1N(CC(=O)NCC1CCCO1)C(=O)CCC(=O)Nc1cc(C)on1 (configuration not stated) |  | 7.08% |  | 25.9 µM (active)
2 | Cc1ccc(-c2ccc(S(=O)(=O)N3CCCC3)cc2)cc1 |  |  | inactive | 
3 | Cc1ccc(C(=O)N[C@H](C(=O)OCc2nnc(-c3ccccc3)o2)C(C)C)cc1 | -7.03% (inactive) | -21.1% |  | 
4 | O=[N+]([O-])c1ccc(N2CCCCC2)cc1 | 15% (inactive) | 7.1% |  | 
5 | COc1ccccc1/C=C/C(=O)Nc1cccnc1 |  | -14.6% |  | 5.8 µM (active)
6 | O=C(Nc1ccc(COc2ccccc2)cc1)c1cccc([N+](=O)[O-])c1 | -6.34% (inactive) | -16.9% |  | 
7 | Cc1cc(C)cc(C(=O)OCC(=O)N2CCCCCC2)c1 | 0.176% (inactive) | -14.4% |  | 
8 | COc1ccc2nc(NC(=O)c3ccco3)sc2c1 | -16.9% (inactive) | 9.21% |  | 
9 | Cc1cccc(NC(=O)CCNC(=O)c2ccccc2Cl)n1 | 12.1% (inactive) |  |  | 
10 | COc1ccc(C(=O)CSc2nnc(C3CC3)n2N)cc1 | -0.56% (inactive) | -1.83% |  | 
11 | O=C(c1cc(COc2ccc(F)cc2Cl)on1)N1CCCC(OCc2cccnc2)C1 (configuration not stated) | -18.4% (inactive) | -4.29% |  | 
12 | O=C(CBr)Nc1c2c(nn1-c1ccccc1)CSC2 |  | 23.5% | inactive | 
13 | Cc1cc(C)n2nc(C(=O)Nc3ccc(S(=O)(=O)N(C)C)cc3)nc2n1 | -29.8% (inactive) | -26.7% |  | 
14 | O=S(=O)(c1cccc(C(F)(F)F)c1)N1CCCC1c1cccnc1 (configuration not stated) | 9.53% (inactive) | 4.77% |  | 
15 | COc1cnc(-c2ccccc2)nc1Sc1ccccc1 | 9.35% (inactive) | 14.5% |  | 
16 | O=C(c1ccccc1C(=O)N1CCN(c2ccc(F)cc2)CC1)N1CCN(c2ccc(F)cc2)CC1 |  | -27% |  | 2.59 µM (active)
17 | Cc1cc(C)c(S(=O)(=O)Nc2ccccc2C(=O)N2CCOCC2)c(C)c1 |  | -34.8% |  | 25.9 µM (active)
18 | Cc1cc(C)cc(OC(=O)COc2ccccc2C)c1 | 0.642% (inactive) | 16.2% |  | 
19 | CCc1cc(=O)oc2cc(C)cc(OCC(=O)NCCCn3ccnc3)c12 | 10.1% (inactive) | 8.87% |  | 
20 | O=C(O)c1ccc(-c2nnc(-c3cccc(Br)c3)o2)cc1 |  | 12.2% | inactive | 
21 | NS(=O)(=O)c1ccc(CNC(=S)NC2CCCCC2)cc1 | -3.85% (inactive) | -8.89% |  | 
22 | COc1cccc(CNC(=O)CCC(=O)N2Cc3cccc(OC)c3Oc3ncccc32)c1OC |  |  | inactive | 
23 | CCN(C(=O)CSc1nc2ccc(OC)cc2[nH]1)C1CCS(=O)(=O)C1 (configuration not stated) | 23% (inactive) |  |  | 
24 | CCN1CCc2nc(NC(=O)c3ccc(S(=O)(=O)N(C)C)cc3)sc2C1 |  |  | inactive | 
25 | O=C1CC(c2ccc3c(c2)OCCO3)Oc2ccccc21 (configuration not stated) | 9.86% (inactive) | 8.06% |  | 

Row | Structure (SMILES) | lipid storage change, negative = inhibition | cell number change | outcome | Potency
26 | CCN(CC)C(=O)CSc1nc(C)cc(C)n1 | -0.849% (inactive) | -1.44% |  | 
27 | CCSc1nnc2c(n1)[nH]c1c(C)cccc12 |  | -28.9% |  | 20.6 µM (active)
28 | CN1C(=S)SC(C)(C)C1(C)NO (configuration not stated) |  | 0.152% |  | 1.64 µM (active)
29 | O=C(c1ccc(C(F)(F)F)cc1)C1CCCN(Cc2cccn2-c2ncccn2)C1 (configuration not stated) | 17.2% (inactive) | 20.4% |  | 
30 | CC(C)(C)c1ccc(/C=C(\C#N)C(=O)Nc2ccccn2)cc1 | 20.5% (inactive) | 9.55% |  | 
31 | O=C(Nc1ccc2oc(-c3cccnc3)nc2c1)c1ccc([N+](=O)[O-])o1 |  | -27.4% |  | 3.66 µM (active)
32 | COc1cccc2cc(C(=O)Oc3ccccc3)c(=O)oc12 | -22.4% (inactive) | -11.3% |  | 
33 | CSc1nsc(SCC(=O)Nc2nncs2)n1 | 1.82% (inactive) | 10.5% |  | 
34 | Nc1c(C(=O)NCCc2ccccc2)nnn1Cc1ccc(Cl)cc1 | 8.7% (inactive) | -16.5% |  | 
35 | O=C(NCc1nc2ccccc2[nH]1)c1c(F)c(F)c(F)c(F)c1F | -16.5% (inactive) | -0.311% |  | 
36 | CCC1(C(=O)OC)NC(c2ccco2)C2C(=O)N(c3ccc(C)cc3)C(=O)C21 (configuration not stated) |  | -0.0174% |  | 29.1 µM (active)
37 | CN1CCN(c2ncnc3sc(-c4ccccc4)cc23)CC1 | 15% (inactive) | 24.2% |  | 
38 | CCCn1c(=N)n(CC(=O)OCC)c2ccccc21 | 10.3% (inactive) | 13.2% |  | 
39 | Cc1ccc([N+](=O)[O-])cc1NC(=O)CN(C)CCOc1ccccc1 | 14.4% (inactive) | 12% |  | 
40 | CCOc1ccc(CC(C(N)=O)C(N)=O)cc1CN(C)C | 8.24% (inactive) | -1.24% |  | 
41 | CCC(C)NCCCOc1cc(Cl)ccc1Cl (configuration not stated) | 0.912% (inactive) | 12.7% |  | 
42 | CCOc1cc(C(=O)NCC2CCCO2)cc(OCC)c1OCC (configuration not stated) |  |  | inactive | 
43 | CC(=O)NC12CC3CC(C1)CC(C(=O)Nc1nc4ccc(F)cc4s1)(C3)C2 |  | -27.9% | inactive | 
44 | COc1cccc(/C=C/C(=O)OCC(=O)c2c[nH]c3ccccc23)c1 |  | -14.3% |  | 9.2 µM (active)
45 | O=C1CC(C(=O)Nc2ccc(C(=O)O)cc2)C(c2ccccc2)O1 (configuration not stated) | -2.1% (inactive) | -9.22% |  | 
46 | Cc1cc(OCCCn2cnc3ccccc3c2=O)ccc1[N+](=O)[O-] | 20.5% (inactive) | 0.141% |  | 
47 | Cc1ncoc1C(=O)Nc1ncc([N+](=O)[O-])s1 | -4.91% (inactive) | -6.04% |  | 
48 | CCn1c(=O)c2sccc2n2c(CCCC(=O)N3CCN(c4ccccn4)CC3)nnc12 |  | -5.66% |  | 23.1 µM (active)
49 | O=C(CN1CC(=O)Nc2ccccc21)NCCc1ccc(Cl)cc1Cl | -1.77% (inactive) | -5.87% |  | 
